# GLP1R ag: activates the human GLP-1 receptor; P43220; HEK293 GLP-1R CRE-luciferase, luminescence, 4-6 h; cells express a hypersensitive GLP-1R form; Potency, µM (highest dose often 45.6 µM), inactives show top-dose activation, hits mostly activators; 0.007% of 380,000 active; AID 624172; also: % of control where 0% means no effect
# Target sequence (P43220 whole entry, looked up): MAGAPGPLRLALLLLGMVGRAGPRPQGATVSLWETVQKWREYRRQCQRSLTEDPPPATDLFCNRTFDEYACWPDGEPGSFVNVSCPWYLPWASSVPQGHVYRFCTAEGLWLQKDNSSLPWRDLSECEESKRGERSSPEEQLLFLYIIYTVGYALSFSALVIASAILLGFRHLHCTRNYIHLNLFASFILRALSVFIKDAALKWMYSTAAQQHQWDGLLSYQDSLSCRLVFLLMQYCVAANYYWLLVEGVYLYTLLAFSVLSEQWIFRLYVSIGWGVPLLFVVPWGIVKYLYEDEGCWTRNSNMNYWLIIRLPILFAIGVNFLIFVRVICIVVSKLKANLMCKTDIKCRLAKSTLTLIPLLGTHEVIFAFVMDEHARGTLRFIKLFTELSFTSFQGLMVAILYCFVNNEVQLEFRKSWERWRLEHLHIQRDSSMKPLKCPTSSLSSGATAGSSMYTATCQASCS
# GLP-1R inv ag: GLP-1 receptor (human) inverse agonism; 1.6% of 410,000 active; Potency, µM (top dose mostly 38.3 µM), without a hit: top-dose activity change, negative = inhibition, most hits filed as inhibitors; HEK293 GLP-1R CRE-luciferase, luminescence, 24 h; GLP-1R form is constitutively active; P43220; AID 624417; also: % is scaled to controls: 0 for no effect and ±100 for the full control effect; nearly all actives have a fitted effect of over 55% in size
#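 Using stably transfected HEK293 (constitutively active GLP-1R, cAMP-luciferase reporter), compounds were incubated 24 hr and luciferase measured by luminescence.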
# BRCA1 expr up: activators of BRCA1 expression; 1.1% of 380,000 active; Potency, µM (titrated, usually from 46.1 µM), for the others: at the highest dose activation, hits mostly activators; MCF7-BRCA1-FFLuc reporter, luminescence, 48 h; response scale: scaled: vehicle 0%, 10 µM genistein 100%; also: nearly all actives have a fitted effect of over 80% in size
#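 Luminescence from a BRCA1-driven firefly luciferase in MCF7 cells was read after 48 h compound exposure at 37 C. Data normalized against DMSO and a 10microM genistein activation control, then curve-fitted across the titration.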
# HEK293 tox: cytotoxic in the GLP-1 receptor inverse agonist counter-screen | HEK293 cAMP-luciferase reporter cells, luminescence, 24 h | Potency, µM (top dose mostly 38.3 µM), for the others: top-dose activity change, negative = inhibition, most hits filed as inhibitors | 0.13% of 410,000 active | AID 624418;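 also: loss of luciferase light is scored as toxicity; % is scaled to controls: 0 for no effect and ±100 for the full control effect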
#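 Here, cytotoxicity is scored as loss of luminescence. The MLSMR collection was tested on cells seeded in medium containing 10% Nu serum, with a 24 hr compound exposure preceded by 12 hours of culture.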
# Numbers without * were called inactive; ? = inconclusive; nt = no result shown; [ ] = dose if it differs, or a comment. Hits are enriched below; roughly 2.6% of the tested compounds scored in any of these assays. Calls follow the shape of the dose curve; as a rule, active = well fitted curve in the direction sought with a large enough effect; inconclusive = small, poorly fitted or top-dose-only effect, or another doubt; inactive = no such curve, though single readings can be large; an effect the other way counts as inactive or inconclusive. Potency is read from the fitted curve at half-maximal effect.
SMILES,GLP1R ag,GLP-1R inv ag,BRCA1 expr up,HEK293 tox
COc1ccc(C(=O)NC(=S)Nc2ccc(CN3CCOCC3)cc2)cc1Cl,9.3%,?,-12.5%,?
Cc1ccn2c(c1)nc(=S)n2C(=O)c1ccccc1,-11.7%,2.51µM*,-32.2%,-18.5%
CCOC(=O)c1noc2ncnc(Nc3ccc(F)cc3F)c12,nt,14.4%,17.3%,-0.7%
Cc1ccccc1OCCn1cc(C(=O)c2ccco2)c2ccccc21,nt,?,nt,-9.6%
S=C(Nc1ccccn1)Nc1ccccc1Cl,13.8%,?,100.2%,6.31µM*
O=C(NCc1ccco1)c1cc(-c2ccccc2)on1,-9.9%,50.5%,?,-9.5%
Cc1ccc(S(=O)(=O)N(CC(=O)N2CCc3ccccc3C2)c2ccc(C)c(C)c2)cc1,nt,11.2µM*,nt,-9.5%
COc1ccc(CCNCc2ccc3c(c2)n(C)c(=O)n3C)cc1OC,nt,-23.3%,nt,-15.2%
C/C(=N\NC(=S)Nc1cccc(C)c1)c1cccc(N)c1,13.8%,12.4%,-23.5%,?
Cc1ccc(-c2nc3cnccn3c2Nc2ccc(C(C)C)cc2)o1,nt,nt,-7.3%,nt
COc1ccc(OCCCCn2c(C3CC(=O)N(c4cccc(Cl)c4)C3)nc3ccccc32)cc1 (stereo not drawn),nt,10µM*,nt,0.8%
O=C(OC(c1ccccc1)c1nccc2ccccc12)c1ccccc1 (stereo not drawn),-3.5%,?,51.8%,13.5%
CCOc1ccc(OCc2cccc(C(=O)Nc3ccc(CN4CCCCC4)cc3)c2)cc1,-16.5%,4.47µM*,?,?
O=C(Nc1ccc(F)cc1)C(NC1CCCCC1)c1ccccc1 (stereo not drawn),8.1%,7.94µM*,4.4%,19.1%
C=CCn1nc(-c2ccccc2)cc1C(=O)OCC,3.8%,10.1%,11.0%,8.9%
CCOc1ccc(C(=O)NCC(c2cccs2)S(=O)(=O)c2ccccc2)cc1 (stereo not drawn),nt,?,nt,1.5%
COc1ccc(CNC(=O)C2CCN(S(=O)(=O)c3ccc4c(ccn4C)c3)CC2)cc1,1.0%,2.7%,-8.5%,0.4%
CC(C)(C)c1cc(C(=O)NN)n(Cc2ccc(F)cc2)n1,2.5%,?,-26.9%,3.6%
Cc1ccc(NC(=O)CN2C(=O)C(c3ccc(F)cc3)=NC2(C)C)c(C)c1,nt,5.0%,nt,2.4%
CNc1nc(NCc2ccco2)c2ccccc2n1,nt,nt,-46.9%,nt
COc1ccc(O)c(-c2c(-c3ccc(Cl)cc3)n[nH]c2C)c1,3.5%,10µM*,-33.5%,13.4%
Cc1[nH]c2ccccc2c1C(=O)C(=O)Nc1ccc2c(c1)OCCO2,4.7%,0.5%,10µM*,-24.4%
CN(C)c1ccc(/C=C/c2nccc3ccccc23)cc1,nt,nt,-8.6%,nt
COCCn1c(SCC(=O)Nc2ccc3c(c2)OCCO3)nc2c(c1=O)SC(C)C2 (stereo not drawn),5.3%,0.6%,8.91µM*,-21.6%
CCC1CCCCN1C(=O)CSc1nnc(-c2ccco2)o1 (stereo not drawn),-7.3%,5.5%,3.16µM*,-2.9%
SMILES,GLP1R ag,GLP-1R inv ag,BRCA1 expr up,HEK293 tox
Fc1ccc(/C=C/c2nccc3ccccc23)cc1,nt,nt,0.0%,nt
Nn1c(SCc2ccccc2)nc2ccccc21,9.8%,-4.3%,3.16µM*,-10.0%
Cc1c(C(=O)N2C[C@@H](C)O[C@@H](C)C2)oc2c(F)cccc12,10.8%,12.4%,11.2µM*,3.1%
C/C(=N/NC(=O)c1ccc(Br)o1)c1ccncc1,6.8%,34.9%,2.3%,-6.5%
CCC1CCCCN1C(=O)CSc1nnc(-c2ccc(Cl)cc2)o1 (stereo not drawn),-0.2%,-10.9%,0.3%,1.0%
CCC(C)n1c(SCC(=O)Nc2cc(C(C)(C)C)nn2-c2ccccc2)nc2ccccc2c1=O (stereo not drawn),11.8%,11.2µM*,-33.3%,0.0%
Cc1c(C(=O)NCc2ccccc2Br)oc2c1-c1[nH]ncc1CC2,nt,17.3%,nt,2.7%
C/C(=N\NC(=O)C(c1ccccc1)c1ccccc1)c1ccccn1,-10.0%,2.82µM*,-98.7%,?

# From PubChem
